Measurements published in PubChem BioAssay (NCI).
About 83,000 compounds went through this panel and 20% of them were active in at least one assay; those are over-represented in the sample as a whole.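 Percent growth is the endpoint: 0 to 100 indicates growth inhibition (40 means 60% inhibition), 0 means no net growth, and negative values indicate cell death.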 Activity calls are given as the source filed them. The calls were made as follows: active = growth percent below 10; inactive = the rest.

System: MDA-MB-468 breast
Assay: NCI-60 one-dose screen, 48 h (100 = growth as untreated, 0 = no growth, -100 = all killed)
Settings: 10 µM unless noted

SMILES | growth
C/C(=N\NC(N)=O)c1c(O)sc(=O)[nH]c1=O | 97.4% (inactive)
Nc1c(C(=O)Nc2cccc(Cl)c2Cl)sc2nc3c(cc12)C(=O)CCC3 | 71.8% (inactive)
CCCCNC(=O)Oc1ccc(/C(=C(\C)c2ccccc2)c2ccc(OCCN(CC)CC)cc2)cc1 | 70.3% (inactive)
C[C@@H]1CC[C@H]2[C@@H](C)C(O)O[C@@H]3O[C@]4(C)CC[C@@H]1[C@]32OO4 (stereo not given in full) | 27.7% (inactive)
CCCCCCn1c(-c2ccc(C(=O)O/N=C(\N)c3ccc4ccccc4c3)cc2)nc(-c2ccccc2)c1-c1ccccc1 | 78.8% (inactive)
COc1ccc(NC(=O)COc2ccccc2)c(C(N)=O)c1 | 16.6% (inactive)
COc1ccc2[nH]c(=O)c(/C=N/Nc3nc(-c4ccccc4)cs3)c(O)c2c1 | 87.6% (inactive)
Cc1ccc2oc(=O)cc(C3C(C#N)=C(N)Oc4c3ccc3ccccc43)c2c1 (stereo not given) | 63.8% (inactive)
CCN(CC)c1ccc(Nc2ccc(CC(=O)c3ccccc3)cc2)cc1 | 85.2% (inactive)
ON1CCCC1 | 108% (inactive)
COc1c(B(O)O)cc(F)cc1-c1nc2ccc3[nH]ncc3c2c2c1CCCC2 | -4.35% (active)
Cc1nc(-c2cc3ccccc3c(N3CCN(C)CC3)n2)cs1 | 87% (inactive)
COc1cc(-c2nn(-c3ccc(C(=O)O)cc3)cc2C(=O)O)ccc1O | 103% (inactive)
CCOC(=O)c1cnn(-c2ccc(S(N)(=O)=O)cc2)c1N | 94.7% (inactive)
CCCCn1c(=O)c2c(nc3n2CCCN3CCc2ccc(OCC(=O)NCCN(CC)CC)cc2)n(CCCC)c1=O | 43.7% (inactive)
CC1=C(SCCC(=O)OC(C[Se]C2=C(C)C(=O)c3ccccc3C2=O)C(=O)NCCCCCC(=O)OCc2ccccc2)C(=O)c2ccccc2C1=O (stereo not given) | 30.5% (inactive)
COc1ccc(Oc2nc(NC3CCCC3)nc(Sc3ccc(OC)cc3)n2)cc1 | 93% (inactive)
COc1cc(/C=C2\Oc3cc(OCCCN4CCCC4)ccc3C2=O)cc(OC)c1 | 42.3% (inactive)
C/C=C\COc1cc(C)c(Cl)cc1Cl | 91.5% (inactive)
Oc1ccccc1/C=N/Nc1nc2ccccc2s1 | 21.5% (inactive)

SMILES | growth
COc1ccc2c(c1)/C(=N/c1n[nH]c(=S)s1)C(=O)N2 | 17.1% (inactive)
O=C(NNc1nc2cc(F)c(F)cc2n2cccc12)c1ncccn1 | 3.66% (active)
CC(=O)c1c[nH]c2ccc(-c3ccnc(Nc4ccc(NC(=O)C5CCCC5)c(CN5CCOCC5)c4)n3)cc12 | -53.9% (active)
Fc1ccc2nc(-c3ccc(-c4noc(-c5ccc(Cl)cc5)n4)cc3)[nH]c2c1 | 110% (inactive)
C=C1C(=O)O[C@H]2[C@H]1CC/C(COC(=O)c1ccccc1)=C\CC[C@@]1(C)O[C@@H]21 | -28.7% (active)
CC(=O)c1cc2c(N)c(C(=O)Nc3cccc4ccncc34)sc2nc1C | 71.6% (inactive)
Nc1ccccc1SC1CC(=O)N(c2cccc3ccccc23)C1=O (stereo not given) | 87% (inactive)
C=C1CCC2C(C)(COC(=O)CC)C(OC(=O)CC)CCC2(C)C1C/C=C1/C(=O)OCC1OC(=O)CC (stereo not given) | -48.5% (active)
NCCCOc1cc(Cl)ccc1NC(=O)c1cc2ccccc2cc1OCCCN | -85.3% (active)
C/C(=C(/c1ccccc1)c1ccc(N2C(=O)c3cccc4c(NCc5ccccc5)ccc(c34)C2=O)cc1)c1ccccc1 | 116% (inactive)
c1ccc(Sc2ncccn2)nc1 | 97% (inactive)
N#Cc1c(O)c2c(c(O)c1C#N)C(=O)c1ccccc1C2=O | 7.71% (active)
N/C(=N/N=C/c1ccccc1)N/N=C\c1ccccc1 | -15.7% (active)
CC(C)OC(=O)c1ccc2[nH]c(O)c(C(=Nc3ccc(N(C)C(=O)CN4CCN(C)CC4)cc3)c3ccccc3)c2c1 | -91% (active)
NS(=O)(=O)c1ccc(CCN=C=S)cc1 | -6.54% (active)
O=S(=O)(O)c1ccc(Cl)c(Cl)c1 | 115% (inactive)
O=[N+]([O-])c1ccc(NS(=O)(=O)c2ccc(Cl)c(Cl)c2)cc1 | 64.6% (inactive)
CC(C)C[C@H](C(=O)N[C@@H](C)C(N)=O)N1CC=CCN(O)S1(=O)=O | 109% [5 µM] (inactive)
CCCCCCCCCCCCCCCCNC(=O)OC(C)C | 36.1% (inactive)
O=c1[nH]c(=S)[nH]c(O)c1/C=C1\C=Nc2ccccc21 | 103% (inactive)
